For this assay, the system named is UCD52 (cells of a triple-negative basal-like breast cancer xenograft). Nature of the assay: cell viability of combination (% of vehicle); higher = less cytotoxic. As to conditions: 1 µM; 72 h; partner dose: 10 nM. The protocol:
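PDX cells were treated for 72 h with each drug at 1 µM plus carfilzomib (10 nM; 100 nM for WHIM2). Luciferase viability is expressed as percent of vehicle.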
Regarding `Cc1ccc(-n2[nH]c(C)c(NN=C3C=CC=C(c4cccc(C(=O)O)c4)C3=O)c2=O)cc1C` [Eltrombopag] + CC(C)C[C@H](NC(=O)[C@H](CCc1ccccc1)NC(=O)CN1CCOCC1)C(=O)N[C@@H](Cc1ccccc1)C(=O)N[C@@H](CC(C)C)C(=O)[C@@]1(C)CO1 [Carfilzomib], the “cell viability of combination” value worked out at 58.8.

As for `COC1=C(OC)C(=O)C(CCCCCCCCCCO)=C(C)C1=O` [Idebenone] + CC(C)C[C@H](NC(=O)[C@H](CCc1ccccc1)NC(=O)CN1CCOCC1)C(=O)N[C@@H](Cc1ccccc1)C(=O)N[C@@H](CC(C)C)C(=O)[C@@]1(C)CO1 [Carfilzomib], the “cell viability of combination” value came out at 62.

As to `Cc1cccc(CN2CCN(C(c3ccccc3)c3ccc(Cl)cc3)CC2)c1.Cl.Cl` (stereo not given) [Meclizine 2HCl] + CC(C)C[C@H](NC(=O)[C@H](CCc1ccccc1)NC(=O)CN1CCOCC1)C(=O)N[C@@H](Cc1ccccc1)C(=O)N[C@@H](CC(C)C)C(=O)[C@@]1(C)CO1 [Carfilzomib], the “cell viability of combination” value was determined as 57.2.

Turning to `O=C(O)c1cc(O)c(O)c(O)c1` [Gallic acid] + CC(C)C[C@H](NC(=O)[C@H](CCc1ccccc1)NC(=O)CN1CCOCC1)C(=O)N[C@@H](Cc1ccccc1)C(=O)N[C@@H](CC(C)C)C(=O)[C@@]1(C)CO1 [Carfilzomib], the “cell viability of combination” value turned out to be 60.9.

On to `COC(=O)C1=C(C)NC(C)=C(C(=O)OC2CCCN(Cc3ccccc3)C2)C1c1cccc([N+](=O)[O-])c1.Cl` (stereo not given) [Benidipine HCl] + CC(C)C[C@H](NC(=O)[C@H](CCc1ccccc1)NC(=O)CN1CCOCC1)C(=O)N[C@@H](Cc1ccccc1)C(=O)N[C@@H](CC(C)C)C(=O)[C@@]1(C)CO1 [Carfilzomib], for which the “cell viability of combination” value is 57.7.

(Values after the supplement of paper PMC6992640.)
